This is part of a sample that, as a whole, favours compounds with a hit. Of some 79,000 tested, about 15% had one in any assay. Cut-off read from the data, not from the text of the source: active = growth inhibition above about 70%; inactive = the rest.
Experiments:
[1] = NCI Yeast Anticancer Drug Screen. Data for the rad50 strain (AID 155);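 note: 0% = growth of vehicle-only cultures of the same strain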; conditions: S. cerevisiae rad50 strain growth inhibition; at 50.0 µM; hits give high values
How it was run: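 Compounds were tested on a yeast strain with an engineered DNA damage repair alteration; the reported value is growth inhibition normalised to vehicle treatment.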

[2] = NCI Yeast Anticancer Drug Screen. Data for the mec2-1 strain (AID 157); conditions: S. cerevisiae mec2-1 strain, at 50.0 µM, hits give high values
How it was run: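 Compounds were applied to mec2-1 yeast cells. Their growth was then compared with that of vehicle-treated cultures to give growth inhibition.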

[3] = NCI Yeast Anticancer Drug Screen. Data for the sgs1 mgt1 strain (AID 161);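 note: 0% = growth of cultures given vehicle only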; conditions: S. cerevisiae sgs1 mgt1 strain, at 50.0 µM, hits give high values
How it was run: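 Compounds are added to genetically altered yeast, and growth is compared with cultures given vehicle alone to give percent inhibition.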

[4] = NCI Yeast Anticancer Drug Screen. Data for the cln2 rad14 strain (AID 165);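 note: 0% = growth equal to vehicle treated cultures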; conditions: S. cerevisiae cln2 rad14 strain, at 50.0 µM, hits give high values
How it was run: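 Strain: cln2 rad14 yeast, altered in cell cycle control and DNA damage repair. Read-out: growth inhibition vs vehicle.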

[5] = NCI Yeast Anticancer Drug Screen. Data for the bub3 strain (AID 167); conditions: S. cerevisiae bub3 mutant strain, at 50.0 µM, hits give high values
How it was run: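 Growth of a checkpoint-deficient yeast mutant is measured after compound exposure. Values represent inhibition relative to vehicle.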

[6] = NCI Yeast Anticancer Drug Screen. Data for the mlh1 rad18 strain (AID 175); conditions: S. cerevisiae mlh1 rad18 strain growth inhibition; at 50.0 µM; hits give high values
How it was run: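 A repair-deficient yeast strain is exposed to test compound, and growth is scored relative to vehicle-treated controls.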

Measured: growth inhibition

Cc1cc(C(=O)NN)c(C#N)c(=O)[nH]1
inactive: [1] 2.2% | [2] -5.55% | [3] -2.15% | [4] -17.5% | [5] 2.6% | [6] -0.5%

O=C(Nc1ccccc1)c1ccco1
inactive: [1] 12.3% | [2] 33.2% | [3] 13.8% | [4] -0.6% | [5] -1.55% | [6] 11.2%

CCOC(=O)c1c(C)[nH]c(C)c1C=O
inactive: [1] 16.6% | [2] -0.05% | [3] 3.15% | [4] -1.15% | [5] 52.5% | [6] 3.9%

NNc1ncccn1
inactive: [1] 6.45% | [2] -1.15% | [3] 31.4% | [4] -3.35% | [5] -10% | [6] -0.75%

O=C1C=CC(=O)C2=C1CCCC2
inactive: [1] 17.1% | [2] 10.9% | [3] 10.3% | [4] -9.75% | [5] -20.2% | [6] 26.9%

Nc1c(Br)cc(O)c2c1C(=O)c1ccccc1C2=O
inactive: [1] -11.6% | [2] -3.5% | [3] 8.55% | [4] 7% | [5] 26.9% | [6] 10.5%

O=S(=O)(OCCOS(=O)(=O)c1ccccc1)c1ccccc1
inactive: [1] 31.9% | [2] 1.45% | [3] -0.9% | [4] -27.9% | [5] -9.1% | [6] 50.7%

c1ccc(Nc2ccccn2)nc1
inactive: [1] -10.2% | [2] -13.8% | [3] -21% | [4] -87.8% | [5] 3.8% | [6] -24.6%

O=c1n(CC2CO2)c(=O)n(CC2CO2)n1CC1CO1 (centres undefined)
inactive: [1] 16.9% | [2] -5.75% | [3] 1.05% | [4] 8.35% | [5] -26.7% | [6] -8.8%

CCOC(=O)CNC
inactive: [1] 3.55% | [2] -3.25% | [3] -12.7% | [4] -4.5% | [5] 10.3% | [6] -10.9%

Nc1ccc(F)c(Cl)c1F
inactive: [1] -11% | [2] -7.8% | [3] -14.3% | [4] -24.8% | [5] -1.75% | [6] -1.8%

CN(C(=S)S(=O)(=O)C12CC3CC(CC(C3)C1)C2)c1ccccc1
inactive: [1] 28.8% | [2] 4.7% | [3] 4.35% | [4] -11.5% | [5] 17.5% | [6] -24.9%

c1ccc2[nH]c(Cc3nc4ccccc4[nH]3)nc2c1
inactive: [1] 48% | [2] -14.4% | [3] 50.4% | [4] 7.65% | [5] 35% | [6] 10.2%

O=[N+]([O-])c1ccc2[nH]c(=S)n(/C=C(/c3ccc(Cl)cc3Cl)S(=O)(=O)Cc3ccc(Cl)cc3Cl)c2c1
inactive: [1] -5.05% | [2] -13.8% | [3] 16.1% | [4] 23.9% | [5] -3% | [6] -13.1%

Cc1ccc(NC(=O)c2ccccc2Cl)cc1
inactive: [1] 12.4% | [2] -4.35% | [3] -13.3% | [4] -42% | [5] -6.3% | [6] 6.05%

CCCCCCCCCCCCSC1=C(Cl)C(=O)C(OC)=C(OC)C1=O
inactive: [1] 23.3% | [2] -18.1% | [3] 1.5% | [4] 4.75% | [5] -7.2% | [6] 38%

O=C(NCc1ccco1)Nc1cccc2c(NC(=O)NCc3ccco3)cccc12
inactive: [1] 2.15% | [2] -13.5% | [3] 2.6% | [4] 25.8% | [5] 2.05% | [6] 4.85%

Nc1ccn(C2OC(CO)C(O)C2F)c(=O)n1 (centres undefined)
inactive: [1] 12.4% | [2] 0.45% | [3] 11.9% | [4] 10.7% | [5] -0.1% | [6] -6.95%

CCOc1ccccc1NC(=O)CCl
inactive: [1] 16.4% | [2] 3.2% | [3] 8.6% | [4] -5.2% | [5] 18.9% | [6] 39.9%

O=C(O)CCCCCNC(=O)OCc1ccccc1
inactive: [1] 17.7% | [2] -41.9% | [3] 16.7% | [4] 29.9% | [5] 3.25% | [6] 9.3%

CC1CCC(C)(C)c2ccccc21 (centres undefined)
inactive: [1] 2.65% | [2] -7.25% | [3] -2.5% | [4] -2.5% | [5] -7.75% | [6] 2.3%

CN(CCCN(C)CCC1CCCCC1)CCC1CCCCC1
inactive: [1] 11.2% | [2] -1.05% | [3] 0.1% | [4] 54.8% | [5] 2.15% | [6] 7.7%

CCCCN(C(=O)CC)c1ccccc1
inactive: [1] 23.7% | [2] -29.8% | [3] 9.5% | [4] -22.4% | [5] -12.9% | [6] -62.5%

COc1cccc(N=CNc2cccc(OC)c2)c1
inactive: [1] -36.2% | [2] -34.7% | [3] -17.4% | [4] 8.55% | [5] -11.8% | [6] -27.9%

COc1ccc(Br)c2c1C(=O)CC2
inactive: [1] 43.6% | [2] 23.4% | [3] 29.4% | [4] 28.4% | [5] 5.45% | [6] 32.9%

CC(=O)NNC(=S)N/C=C/c1c(C)ccc([N+](=O)[O-])c1[N+](=O)[O-]
inactive: [1] -24.5% | [2] -35% | [3] -28.4% | [4] -31.9% | [5] -36% | [6] -2.8%

CC(C)N(C(=O)c1ccccc1)C(C)C
inactive: [1] 20.2% | [2] 26.2% | [3] 29.4% | [4] -20.1% | [5] -7.35% | [6] 2.35%

C=C(C)COc1ccc(C(C)(C)C)cc1
inactive: [1] 18.1% | [2] 16.7% | [3] 11.1% | [4] 8.1% | [5] 17.6% | [6] 12%

CC1(C)C2CCC1(C)C1(C2)OCCS1 (centres undefined)
inactive: [1] 24.8% | [2] -5.25% | [3] 1% | [4] 11.2% | [5] 1.05% | [6] -7.65%

O=C(O)C1CSC(c2ccccc2)N1 (centres undefined)
inactive: [1] 1.95% | [2] -12.8% | [3] -4.35% | [4] 3% | [5] -5.55% | [6] 2.55%

COc1ccc(/C=C\C(=O)/C=C/c2ccc(OC)cc2)cc1
inactive: [1] -11.9% | [2] 7.05% | [3] 1.5% | [4] -14.4% | [5] -3.35% | [6] 0%

Cc1onc(-c2c(F)cccc2Cl)c1-c1ncc(-c2ccc(Br)cc2)o1
inactive: [1] -13.4% | [2] -15.9% | [3] -9.75% | [4] 9.45% | [5] -15.5% | [6] 9.7%

CC(=O)c1cccc(NS(=O)(=O)c2ccc(C)cc2)c1
inactive: [1] -4.85% | [2] -21.2% | [3] -18.1% | [4] -36.7% | [5] -7.9% | [6] 35.9%

CCNC(=O)Oc1ccc[nH]c1=O
inactive: [1] -7.65% | [2] -10.8% | [3] -1.1% | [4] -15.9% | [5] -2.2% | [6] -47.8%

N#CC1(O)CCCCC1
inactive: [1] 42.6% | [2] 10.6% | [3] 14.7% | [4] 23.2% | [5] 17.9% | [6] 28.4%

Nc1cc2c(cc1Cl)C(=O)c1ccccc1C2=O
inactive: [1] 32.4% | [2] 16.6% | [3] 9.75% | [4] -63.6% | [5] 38.4% | [6] 1.35%

CC(C)C1CCC(C)C(O)C1 (centres undefined)
inactive: [1] 26.7% | [2] 6.35% | [3] 8.55% | [4] 8.9% | [5] -0.55% | [6] 12.8%

C/C(O)=C(/C=N\C(=S)Nc1ccc(S(=O)(=O)Nc2nccs2)cc1)C(=O)Nc1ccccc1C
inactive: [1] -14.3% | [2] 8.1% | [3] 15.3% | [4] 32.8% | [5] 7.65% | [6] -18.8%

CC(=O)N=c1ccc2nc3c(cc(N)c4ccccc43)oc-2c1
inactive: [1] 25.4% | [2] 13.2% | [3] 27.6% | [4] 20.9% | [5] 40.5% | [6] 33.8%

CCC1CCC(C)NC1 (centres undefined)
inactive: [1] 26.4% | [2] 2.75% | [3] 17.2% | [4] 23.6% | [5] -7.05% | [6] 21.8%

O=Cc1ccc(Cl)c(Cl)c1
inactive: [1] -3.55% | [2] -9.5% | [3] -18.8% | [4] -16.9% | [5] -5.85% | [6] -23.1%

Nc1ccn(C2CC(N)C(CO)O2)c(=O)n1 (centres undefined)
inactive: [1] 16.1% | [2] 7.15% | [3] 9.25% | [4] 19.8% | [5] 6.9% | [6] 32.4%

CC(CO)(CO)C(=O)O
inactive: [1] 4.35% | [2] -31.4% | [3] -11.6% | [4] 21.3% | [5] -14% | [6] 10.1%

Cc1ccc2nc(N)nnc2c1
inactive: [1] -5.9% | [2] -34.1% | [3] 3.9% | [4] 20.8% | [5] -17.1% | [6] -3.15%

— PubChem BioAssay (NCI)
